A short description of assay [1]: Nuclear factor erythroid 2-related factor 2/antioxidant responsive element (Nrf2/ARE) small molecule agonists: qHTS cell viability counter screen in human keratinocytes (AID 1919968; active = well fitted curve in the direction sought with a large enough effect in the repeat runs; an effect the other way counts as inactive or inconclusive; also: nearly all actives have a fitted effect of over 55% in size). Put shortly:
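Measured as CellTiter-Fluor fluorescence, this readout tracks cytotoxicity in the same wells as the ARE-luciferase screen. HaCaT reporter cells (1,500/well) received compounds after a 5 h pre-incubation and were exposed for 23 h.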

Assay [2] can be described thus: Nuclear factor erythroid 2-related factor 2/antioxidant responsive element (Nrf2/ARE) small molecule agonists: luciferase reporter gene qHTS assay in human keratinocytes (AID 1919969). Also: nearly all actives have a fitted effect of over 35% in size. Also: potency is read from the fitted curve at half-maximal effect. For orientation: Reporter assays use an easily measured gene product as a stand-in for the process of interest.
The target of assay [3] is Gonadotropin-releasing hormone receptor (Homo sapiens) (UniProt P30968). Put plainly: Human gonadotropin-releasing hormone receptor (GnRHR) small molecule agonists, calcium flux assay in GnRHR-HEK293 cells (AID 1920063). Also: nearly all actives have a fitted effect of over 35% in size. Put shortly: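 Fluorescence kinetics (480 nm excitation, 540 nm emission; 3 min, 1 s steps) report calcium mobilisation in human GnRHR-HEK293 cells in agonist mode. Dye incubation: 1 h, 37 C.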
For orientation: Calcium assays in cells follow changes in intracellular calcium, usually with a dye or a luminescent sensor.

For assay [4], the target named is KiSS-1 receptor (Homo sapiens) (UniProt Q969F8). The assay can be described thus: Human kisspeptin (KISS1R) small molecule agonists, calcium flux assay in KISS1R-HEK293 cells (AID 1920064; active = well fitted curve in the direction sought with a large enough effect in the repeat runs; an effect the other way counts as inactive or inconclusive). Put shortly:
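Measures KISS1R agonism through calcium-sensitive dye fluorescence in stably transfected HEK293 cells, read for 3 min after pin-tool compound delivery; 15-point titrations in triplicate.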

The nature of assay [5]: G protein-coupled receptor (GPCR) small molecule agonists, calcium flux assay: HEK293 wild type cell line counter screen (AID 1920065). The method in brief: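 Readout: fluorescence at 480 nm excitation/540 nm emission, sampled at 1 s intervals for 3 min. Cells had been cultured 18 h, then dye-loaded 1 h at 37 C before compound or ATP addition.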
The nature of assay [6]: p53 small molecule agonists, cell-based qHTS assay with rat liver microsomes (AID 1963578). Also: potency is read from the fitted curve at half-maximal effect. The method in brief:
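Compound in DMSO added to p53RE-bla cells 5 h post-plating; rat microsomes/NADPH 0.5 mg/mL final; 16 h, 37 C; LiveBLAzer 2 h RT.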
On the technique in general: In qHTS, concentration-response curves come from the screen itself.

A short description of assay [7]: p53 small molecule agonists, cell-based qHTS assay with rat liver microsomes: qHTS cell viability counter screen (AID 1963580). Also: nearly all actives have a fitted effect of over 45% in size. Put shortly:
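Viability is assessed in parallel with the p53 reporter read: HCT-116 p53RE-bla cells receive compounds plus rat microsomes and NADPH (0.5 mg/mL final apiece), incubate 16 h at 37 C, and then CellTiter-Glo luminescence is recorded.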

Assay [8] in a line: p53 small molecule agonists, cell-based qHTS assay: qHTS cell viability counter screen (AID 1963581). Also: nearly all actives have a fitted effect of over 45% in size. The method in brief:
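In the same plates used for the p53 bla reporter, HCT-116 cells given compounds for 16 h at 37 C received CellTiter-Glo; luminescence was recorded 30 min later at room temperature.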

The nature of assay [9]: p53 small molecule agonists, cell-based qHTS assay (AID 1963582; active = well fitted activation curve with a large enough effect in the signal ratio in the repeat runs, not every such curve was filed as active; the % refers to the signal ratio). The method in brief: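 Compounds are pin-transferred in DMSO onto p53RE-bla cells and incubated 16 h at 37 C. The B/G FRET beta-lactamase substrate is then applied for 2 h at RT and fluorescence recorded.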
Assay [10] can be described thus: cAMP Responsive Elements (CRE) small molecule antagonists, cell-based qHTS assay (AID 1963591; active = well fitted inhibition curve with a large enough effect in the signal ratio in the repeat runs, not every such curve was filed as active; the % refers to the signal ratio). The method in brief: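 Inhibition of NKH477-driven (0.25 uM final) CRE-beta-lactamase signal in HEK293T cells, 3 h compound exposure at 37 °C, detected by FRET substrate fluorescence.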
The target of assay [11] is D(2) dopamine receptor (Homo sapiens) (UniProt P14416). The assay can be described thus: Dopamine D2 receptor (DRD2) small molecule agonists, cell-based qHTS assay (AID 1963594). Also: nearly all actives have a fitted effect of over 35% in size. Put shortly:
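HEK293 cells stably expressing human DRD2, pre-treated with PDE inhibitor Ro20-1724 (0.1 mM final) and compound 10 min at room temperature, then stimulated with NKH477 (200nM […]) for 30 min. cAMP read by HTRF (665/620 nm).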

Assay [12] can be described thus: p53 small molecule agonists, cell-based qHTS assay with human liver microsomes: qHTS cell viability counter screen (AID 1963579). Also: nearly all actives have a fitted effect of over 45% in size. Put shortly: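 HLM-supplemented (0.5 mg/mL final) and NADPH-supplemented (0.5 mg/mL final) p53RE-bla cultures, 4,000 cells per well, were dosed with compounds in DMSO for 16 h at 37 C; luminescent ATP detection (CellTiter-Glo, 30 min, room temperature) quantified surviving cells.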

Assay [13] is described as follows: cAMP Responsive Elements (CRE) small molecule agonists, cell-based qHTS assay (AID 1963590). Put shortly: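 Cell line: CRE-bla HEK 293T; medium DMEM/10% dialyzed FBS/0.1 mM NEAA/1 mM pyruvate/25 mM HEPES; 3 h compound exposure; beta-lactamase FRET readout after 2 h substrate loading at RT.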
Assay [14] deals with Beta-2 adrenergic receptor (Homo sapiens) (UniProt P07550). The assay can be described thus: Adrenergic beta2 receptor (ADRB2) small molecule antagonists, cell-based qHTS assay (AID 1963592). Also: series mostly up to about 92 µM; nearly all actives have a fitted effect of over 50% in size. Put shortly: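 Cells (CHO, stable ADRB2 overexpression) incubated 18-20hr at 37C; compounds added from DMSO; agonist mix (1nM isoproterenol, 100uM IBMX, 25uM Ro-20-1724) added; 0.5hr RT; d2-cAMP and anti-cAMP-cryptate added; 1hr RT; 665/615 nm read.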

The target is the same in assay [15]. Put plainly: Adrenergic beta2 receptor (ADRB2) small molecule agonists, cell-based qHTS assay (AID 1963593).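 Also: CHO cells stably overexpressing human ADRB2.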 Put shortly:
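CHO cells stably over-expressing ADRB2 were plated overnight at 37C, then dosed with compounds plus a stimulation mix containing 100uM IBMX and 25uM Ro-20-1724 for 0.5hr at room temperature. cAMP was measured by HTRF competition, 1hr.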

Assay [16] concerns the target D(2) dopamine receptor (Homo sapiens) (UniProt P14416). Put plainly: Dopamine D2 receptor (DRD2) small molecule antagonists, cell-based qHTS assay (AID 1963595; active = well fitted inhibition curve with a large enough effect in the signal ratio in the repeat runs, with a control signal flat; the % refers to the signal ratio). The method in brief: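 HEK293 cells stably expressing DRD2 were preincubated with 0.1 mM Ro20-1724, then with compound for 10 min at room temperature. Cells were stimulated with 200 nM NKH477 plus 12 nM quinpirole for 30 min, and cAMP was read by HTRF.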

Assay [17] has as its target 5-hydroxytryptamine receptor 2A (Homo sapiens) (UniProt P28223). Put plainly: 5-hydroxytryptamine receptor 2A (HTR2A) small molecule antagonists, cell-based qHTS assay (AID 1963586). Also: nearly all actives have a fitted effect of over 45% in size. The method in brief:
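Antagonist-mode intracellular calcium assay: DOI (4 nM) added after 5 min compound pre-incubation at room temperature to dye-loaded HTR2A-CHO cells. Fluorescence followed for 3 min, sampled every second.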

The target is the same in assay [18]. Put plainly: 5-hydroxytryptamine receptor 2A (HTR2A) small molecule agonists, cell-based qHTS assay (AID 1963587). Also: nearly all actives have a fitted effect of over 30% in size. The method in brief: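 CHO cells stably expressing human HTR2A, plated 18 h, loaded with calcium dye 1 h at 37 C. Agonist mode: compounds added and intracellular calcium fluorescence recorded kinetically for 2 min at 1 sec intervals.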
Assay [19] concerns the target Muscarinic acetylcholine receptor M1 (Homo sapiens) (UniProt P11229). Put plainly: Cholinergic receptor muscarinic 1 (CHRM1) small molecule antagonists, cell-based qHTS assay (AID 1963588). Also: nearly all actives have a fitted effect of over 40% in size. The method in brief: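 CHRM1-CHO calcium-flux assay, antagonist mode. Cells were seeded 18 h, dye-loaded 1 h at 37 C and given compound for 5 min at RT, then acetylcholine was added at 50nM. FDSS fluorescence was read 3 min; 15 concentrations, three runs.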

The target is the same in assay [20]. Put plainly: Cholinergic receptor muscarinic 1 (CHRM1) small molecule agonists, cell-based qHTS assay (AID 1963589). Also: nearly all actives have a fitted effect of over 35% in size. The method in brief:
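Each compound was tested at 15 concentrations across three independent runs on dye-loaded CHO cells stably expressing human CHRM1, reading intracellular calcium fluorescence kinetically at 1 sec intervals.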

Unmarked numbers belong to inactive results. Inconclusive results are not listed. Calls of active or inactive are those of the source. Unless noted, calls follow the shape of the full dose curve.

Chain of KiSS-1 receptor (Homo sapiens) (Q969F8 whole entry, looked up): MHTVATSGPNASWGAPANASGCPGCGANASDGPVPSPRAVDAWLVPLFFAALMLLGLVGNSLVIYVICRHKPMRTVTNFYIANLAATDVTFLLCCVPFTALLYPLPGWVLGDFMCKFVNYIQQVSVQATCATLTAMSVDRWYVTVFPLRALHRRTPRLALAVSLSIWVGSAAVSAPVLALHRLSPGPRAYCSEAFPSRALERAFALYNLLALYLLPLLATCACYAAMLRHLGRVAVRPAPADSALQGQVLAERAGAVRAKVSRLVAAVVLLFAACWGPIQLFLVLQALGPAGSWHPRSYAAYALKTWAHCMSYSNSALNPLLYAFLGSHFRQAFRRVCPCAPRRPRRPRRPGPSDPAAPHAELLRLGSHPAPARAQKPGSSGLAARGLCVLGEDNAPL
Chain of Gonadotropin-releasing hormone receptor (Homo sapiens) (P30968 whole entry, looked up): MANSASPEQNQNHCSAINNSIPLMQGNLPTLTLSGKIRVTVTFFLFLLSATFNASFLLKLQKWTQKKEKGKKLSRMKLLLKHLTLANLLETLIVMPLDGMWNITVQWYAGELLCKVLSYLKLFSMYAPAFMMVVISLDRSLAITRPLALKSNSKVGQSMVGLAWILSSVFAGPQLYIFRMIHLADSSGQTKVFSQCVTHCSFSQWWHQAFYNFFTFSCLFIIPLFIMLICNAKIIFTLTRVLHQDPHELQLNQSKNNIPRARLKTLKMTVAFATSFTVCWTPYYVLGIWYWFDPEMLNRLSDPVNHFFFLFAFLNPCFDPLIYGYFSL
Chain of 5-hydroxytryptamine receptor 2A (Homo sapiens) (P28223 whole entry, looked up): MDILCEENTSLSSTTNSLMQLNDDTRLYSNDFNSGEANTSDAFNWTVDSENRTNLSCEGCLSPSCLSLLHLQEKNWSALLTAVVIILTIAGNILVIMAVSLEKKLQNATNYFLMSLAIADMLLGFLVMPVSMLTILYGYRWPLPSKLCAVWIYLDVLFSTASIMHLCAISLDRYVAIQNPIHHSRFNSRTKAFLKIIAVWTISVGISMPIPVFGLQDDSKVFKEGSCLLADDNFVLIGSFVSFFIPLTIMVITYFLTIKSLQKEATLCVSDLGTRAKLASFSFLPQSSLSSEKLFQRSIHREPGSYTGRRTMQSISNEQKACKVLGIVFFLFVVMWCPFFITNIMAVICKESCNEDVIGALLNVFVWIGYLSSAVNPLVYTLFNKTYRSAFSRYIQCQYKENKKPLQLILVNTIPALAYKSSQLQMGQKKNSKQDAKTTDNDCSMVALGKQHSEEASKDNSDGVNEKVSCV
Chain of Muscarinic acetylcholine receptor M1 (Homo sapiens) (P11229 whole entry, looked up): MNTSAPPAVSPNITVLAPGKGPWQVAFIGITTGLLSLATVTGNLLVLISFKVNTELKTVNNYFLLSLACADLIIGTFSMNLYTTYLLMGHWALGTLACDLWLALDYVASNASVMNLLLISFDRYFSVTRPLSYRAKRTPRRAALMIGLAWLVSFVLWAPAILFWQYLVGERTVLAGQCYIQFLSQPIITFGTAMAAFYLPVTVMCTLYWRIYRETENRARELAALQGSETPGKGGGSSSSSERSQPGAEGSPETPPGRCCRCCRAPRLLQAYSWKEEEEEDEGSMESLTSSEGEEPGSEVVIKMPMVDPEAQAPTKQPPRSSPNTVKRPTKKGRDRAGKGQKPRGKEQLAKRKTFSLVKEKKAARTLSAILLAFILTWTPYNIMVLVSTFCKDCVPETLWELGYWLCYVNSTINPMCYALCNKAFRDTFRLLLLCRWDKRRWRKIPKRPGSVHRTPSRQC
Chain of D(2) dopamine receptor (Homo sapiens) (P14416 whole entry, looked up): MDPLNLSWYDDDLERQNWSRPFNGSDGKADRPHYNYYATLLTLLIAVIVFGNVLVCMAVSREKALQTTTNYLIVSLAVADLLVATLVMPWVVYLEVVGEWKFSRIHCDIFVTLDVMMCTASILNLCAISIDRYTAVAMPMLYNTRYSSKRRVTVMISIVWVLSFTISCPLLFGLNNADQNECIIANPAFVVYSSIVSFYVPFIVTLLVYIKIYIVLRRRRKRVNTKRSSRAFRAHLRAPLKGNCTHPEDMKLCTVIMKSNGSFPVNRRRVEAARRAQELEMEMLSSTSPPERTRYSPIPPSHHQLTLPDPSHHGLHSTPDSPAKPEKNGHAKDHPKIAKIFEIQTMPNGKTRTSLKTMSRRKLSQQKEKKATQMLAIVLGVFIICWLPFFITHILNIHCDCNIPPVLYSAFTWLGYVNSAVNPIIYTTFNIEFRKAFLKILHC
Chain of Beta-2 adrenergic receptor (Homo sapiens) (P07550 whole entry, looked up): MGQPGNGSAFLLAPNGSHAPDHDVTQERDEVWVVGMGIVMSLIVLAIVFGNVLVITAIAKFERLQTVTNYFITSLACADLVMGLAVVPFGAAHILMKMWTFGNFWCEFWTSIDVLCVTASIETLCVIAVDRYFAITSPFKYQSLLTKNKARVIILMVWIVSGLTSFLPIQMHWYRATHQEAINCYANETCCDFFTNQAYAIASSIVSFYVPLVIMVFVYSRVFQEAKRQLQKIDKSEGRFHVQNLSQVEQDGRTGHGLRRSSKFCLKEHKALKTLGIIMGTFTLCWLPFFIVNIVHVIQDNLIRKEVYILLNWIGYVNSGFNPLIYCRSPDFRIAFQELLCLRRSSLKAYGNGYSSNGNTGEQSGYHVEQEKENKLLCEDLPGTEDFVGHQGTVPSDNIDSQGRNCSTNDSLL

`Cc1ccc(C(=O)C(C)CN2CCCCC2)cc1` (configuration not stated): the Potency result in assay [1], in [2], in [3], in assay [4], in assay [5] and in [6] was “inactive” throughout. Also, the Potency entry in assay [7], in assay [8], in assay [9], in [10] and in assay [11] was “inactive” in each case.
Regarding `CC1(C)O[C@@H]2C[C@H]3[C@@H]4CCC5=CC(=O)CC[C@]5(C)[C@@]4(F)[C@@H](O)C[C@]3(C)[C@]2(C(=O)CCl)O1`, the Potency entry in assay [1], in [2], in assay [3], in assay [4], in [5] and in assay [12] was “inactive” each time. Moreover, the Potency entry in assay [7], in assay [8], in assay [9], in assay [13], in assay [14] and in assay [15] was “inactive” each time. Also, the Potency entry in assay [11] and in assay [16] was “inactive” each time.
Consider `COC(=O)C1=C(C)NC(C)=C(C(=O)OCC(C)=O)C1c1ccccc1[N+](=O)[O-]` (configuration not stated), for which the Potency result in assay [1], in [2], in assay [3], in assay [4], in assay [5] and in [6] was “inactive” throughout. The Potency entry in [7], in assay [8], in assay [9], in [17], in [18] and in assay [19] was “inactive” throughout. The Potency entry in assay [20], in assay [13], in assay [10], in assay [14], in [11] and in [16] was “inactive” throughout.
In the case of `COC(=O)CC(=O)C(C)(C)C`, the Potency entry in assay [1], in assay [2], in assay [3], in [4], in [5] and in assay [12] was “inactive” throughout. Besides, the Potency result in assay [7], in assay [8], in [17], in assay [18], in assay [19] and in [20] was “inactive” each time. Also, the Potency entry in assay [13], in assay [10], in assay [14], in assay [15], in [11] and in assay [16] was “inactive” in each case.
For the compound `CN(C)C(=O)COC(=O)Cc1ccc(OC(=O)c2ccc(N=C(N)N)cc2)cc1`, the Potency entry in assay [1], in [2], in assay [3], in assay [4], in [5] and in assay [12] was “inactive” throughout. The Potency result in assay [7], in assay [8], in assay [17], in assay [18], in assay [19] and in [20] was “inactive” in each case. Further, the Potency entry in [13], in assay [10], in [14], in assay [15] and in [11] was “inactive” in each case.
For the compound `Nc1nnc(-c2ccc([N+](=O)[O-])o2)o1`, the Potency entry in assay [1], in [3], in assay [4], in assay [5], in assay [12] and in assay [7] was “inactive” throughout. Besides, the Potency entry in assay [8], in assay [9], in assay [17], in assay [18], in assay [19] and in [20] was “inactive” throughout. In addition, the Potency entry in assay [10], in assay [14], in assay [15] and in assay [11] was “inactive” throughout. Moreover, the Potency in [2] was 61.1 µM (active).
With `Cc1ccc2nc(-c3ccc(N)cc3)sc2c1S(=O)(=O)O`, the Potency result in assay [1], in assay [3], in assay [4], in assay [5], in assay [7] and in assay [8] was “inactive” each time. Further, the Potency entry in assay [17], in assay [18], in [20], in assay [10], in [14] and in [15] was “inactive” in each case. Moreover, the Potency result in [11] and in [16] was “inactive” each time. Moreover, the Potency in assay [2] is 10.7 µM (active); in assay [6] it was 17.9 µM (active).
As to `CCN(CC)c1cccc(O)c1`, the Potency entry in [1], in assay [3], in [4], in assay [5], in [6] and in [7] was “inactive” each time. The Potency entry in [9], in assay [17], in assay [18], in assay [19], in [20] and in assay [13] was “inactive” in each case. Besides, the Potency entry in assay [14], in assay [11] and in assay [16] was “inactive” each time. Besides, the Potency in assay [2] is 11.1 µM (active).

The values are drawn from PubChem BioAssay (Tox21).
